Shown are actives, neighbours in structure and some others; about 2% of the full set was active somewhere.
697 NFkB inh: lowers PMA/ionomycin-induced NF-kB signal in 697 B cells. 697 B-cell NF-kB luciferase reporter, 16 h. inhibition, % at 4 µM. hit rate 0.33% among 330,000. AID 435022; in the data active = inhibition above about 35%
Jurkat NFkB inh: inhibitors of the PMA/ionomycin-induced NF-kB reporter in Jurkat cells; PMA/ionomycin-induced NF-kB luciferase reporter, luminescence; inhibition, % at 4 µM; hit rate 0.53% among 330,000; in the data active = inhibition above about 50%
GalR3 antagonist: antagonists of human GalR3 | O60755 | HEK293 GalR3-CNG cAMP membrane potential fluorescence; galR3 body fused to GalR1 C-terminus | inhibition, % at 3 µM | hit rate 0.44% among 360,000 | AID 651719;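 active = inhibition above the screen-wide average plus 3 SD, cut at about 13% in these data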;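 also: forskolin and galanin both at EC90 stimulate the cells; cAMP rise reported by CNG channel membrane potential dye signal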
NR2F2 inh: NR2F2 (human) inhibition, primary screen. HEK293T NGFI-A luciferase reporter, luminescence. P24468. hit rate 0.7% among 370,000. inhibition, % at 8.6 µM;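 active = inhibition above a per-plate cutoff, mean inhibition of test wells between control levels plus 3 SD, cut at about 38% in these data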;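 also: cells cotransfected with COUP-TFII expression vector driving the NGFI-A reporter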
Target sequence (P24468 whole entry, looked up): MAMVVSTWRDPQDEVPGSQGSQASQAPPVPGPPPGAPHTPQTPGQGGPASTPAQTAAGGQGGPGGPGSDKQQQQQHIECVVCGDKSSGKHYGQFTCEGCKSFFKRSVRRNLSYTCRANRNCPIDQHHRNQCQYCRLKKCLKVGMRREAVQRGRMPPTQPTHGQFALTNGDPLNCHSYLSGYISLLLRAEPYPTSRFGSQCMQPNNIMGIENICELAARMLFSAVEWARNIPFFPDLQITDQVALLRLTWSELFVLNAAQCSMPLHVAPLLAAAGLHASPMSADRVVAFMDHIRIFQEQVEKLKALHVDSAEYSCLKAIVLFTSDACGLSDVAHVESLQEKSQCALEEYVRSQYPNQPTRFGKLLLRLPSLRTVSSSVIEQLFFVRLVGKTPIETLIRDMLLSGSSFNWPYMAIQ
Gli-Sufu block: blocks Gli-Sufu signaling in a luciferase reporter | inhibition, % at 5 µM | Sufu-KO-LIGHT fibroblasts, Gli luciferase reporter luminescence | hit rate 0.74% among 340,000 | AID 588413;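 active = inhibition above about 55%, limit read from the data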
GalR3 antag conf: GalR3 (human) antagonism, confirmation. hit rate 59% among 1,600. HEK293 GalR3 CNG cAMP biosensor, membrane potential fluorescence; galR3 fused to GalR1 carboxy tail; challenged with forskolin and galanin at EC90. inhibition, % at 3 µM. shares compounds with GalR3 antagonist. AID 652245;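 active = inhibition above the primary screen's cutoff, the mean inhibition of all screened compounds plus 3 SD, cut at about 13% in these data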
CNG parental: parental cell agonism counter-screen for GalR3 antagonists; activation, % at 3 µM; shares compounds with GalR3 antagonist; hit rate 10% among 1,600; HEK293-CNG parental cells, cAMP membrane potential fluorescence; normalised: DMSO wells 0%, forskolin wells 100%; in the data active = activation above about 1.3%
Gal4-VP16 ctr: inhibits VP16 reporter, flagging COUP-TFII antagonist hits | shares compounds with NR2F2 inh | HEK293 Gal4-VP16 luciferase reporter, luminescence | inhibition, % at 8.5 µM | hit rate 25% among 2,500 | AID 687007; in the data active = inhibition above about 13%
NR2F2 inh conf: confirmation of human COUP-TFII (NR2F2) inhibitors; shares compounds with NR2F2 inh; HEK293 NGFI-A luciferase reporter, luminescence; inhibition, % at 8.5 µM; hit rate 45% among 2,500;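 active = mean inhibition over three repeats above a set limit taken from the earlier primary screen, cut at about 38% in these data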
Numbers stand for hits; i = inactive; nt = no result given.

SMILES	697 NFkB inh	Jurkat NFkB inh	GalR3 antagonist	NR2F2 inh	Gli-Sufu block	GalR3 antag conf	CNG parental	Gal4-VP16 ctr	NR2F2 inh conf
O=C(Nc1ccc(Oc2ccccc2)cc1)c1csc(COCCO)n1	nt	nt	92	43	nt	113	i	i	i
Cc1cc(OCC(=O)Nc2ccncc2)cc(C)c1Cl	i	i	16	57	i	37	i	i	i
O=[N+]([O-])c1ccc(Cn2ccc3ccc(-c4ccc5ccn(Cc6ccccc6)c5c4)cc32)cc1	nt	nt	nt	i	nt	nt	nt	nt	nt
CCOCCCNC(=S)N1CCN(c2nc(-c3ccc(F)cc3)cs2)CC1	i	i	37	59	i	88	i	i	42
FC(F)(F)c1cnc(N2CCCN(C(=S)Nc3ccccc3)CC2)c(Cl)c1	i	i	40.1	39.4	i	79.8	i	i	i
Nc1ccc(C(=O)C(=O)c2ccc(N)cc2)cc1	i	i	i	i	i	nt	nt	nt	nt
N#CCc1ccc(NC(=O)c2ccc(CN3CCc4ccccc4C3)cc2)cc1	i	i	30.4	55.8	i	105.0	i	i	55.8
CC(O)CC(=O)OC[C@]12CC[C@H]3[C@@](C)(CC[C@H]4C(C)(C)CCC[C@]34C)[C@@H]1CC(C1=CC(=O)OC1O)O2 (stereo not given in full)	nt	nt	23	87	nt	22	i	52	72
CC(C)(C)CN1CCN(Cc2nc(-c3ccc(F)cc3)cs2)CC1CCO (stereo not given)	i	i	100.9	48.1	i	108.8	i	i	i
CCOCCCNc1ncnc2c1[nH]c1ccccc12	i	i	i	i	i	nt	nt	nt	nt
CCOC(=O)N1CCN(C(=O)C[C@H]2C[C@@]3(C(=O)OC)C(=C[C@H](COCc4ccccc4)O[C@@H]3C)N(CCc3ccc(OC)c(OC)c3)C2=O)CC1	nt	nt	nt	i	nt	nt	nt	nt	nt
O=C(Nc1ccc(N2CCCCC2)cc1)c1ccccc1	i	i	i	i	i	nt	nt	nt	nt
CCOc1ccc2oc(C(=O)NC(C)(C)CC)c(C)c2c1	i	i	i	i	i	nt	nt	nt	nt
CCOC(=O)N1CCN(C(=O)c2ccc3c(c2)N(CC)CCS3)CC1	i	i	nt	i	i	nt	nt	nt	nt
O=S1(=O)CCOCC(CO)N1Cc1cccc(Br)c1 (stereo not given)	nt	nt	nt	i	nt	nt	nt	nt	nt
CC(C)C(=O)Nc1ccc(-c2nc3cccnc3o2)cc1	i	i	i	i	i	nt	nt	nt	nt
COc1cc(CC2COC(=O)C2(O)Cc2ccc(O)c(OC)c2)ccc1O (stereo not given)	i	i	48.1	52.5	i	i	i	i	i
Cc1c(Cl)cccc1NC(=O)N1CCCN(c2nc(-c3ccccc3)ns2)CC1	i	i	34	57	i	99	i	i	51
COc1cccc(CN(C)C(=O)CNC(=O)c2cccs2)c1OC	i	i	i	i	i	nt	nt	nt	nt
COCCN(C[C@@H]1[C@H](c2ccccc2)[C@H](CO)N1c1nc(C)c(C)s1)S(=O)(=O)c1ccccc1[N+](=O)[O-]	nt	nt	nt	i	nt	nt	nt	nt	nt
CCCn1c(N)c(C(=O)CSc2nnc(N)s2)c(=O)[nH]c1=O	i	i	i	i	i	nt	nt	nt	nt
CC[C@@H]1CCC[C@@H](O)[C@@H](C)C(=O)O[C@H](C)[C@@H](C)C/C=C(C)/C(OC)=C\C(=O)N(C)C([C@@H](C)CC)C(=O)N(C)[C@@H](C(C)C)C(=O)N(C)[C@@H](COC)C(=O)N2CCC[C@H]2C(=O)N(C)[C@@H](C(C)C)C(=O)N2CCC[C@H]2C(=O)O1 (stereo not given in full)	nt	nt	101	83	nt	115	i	14	82
C=CCC1(CC=C)CCCN1C(=O)c1cc(COc2ccc(C)nc2)on1	i	i	99	57	77	103	i	i	55
CC(=O)c1cccc(NS(=O)(=O)c2ccc(C(=O)Nc3ccccc3)cc2)c1	i	i	56	49	i	71	i	i	48
CC(=O)c1ccc(N=Nc2ccc(N(C)C)cc2)cc1	i	i	i	i	i	nt	nt	nt	nt
SMILES	697 NFkB inh	Jurkat NFkB inh	GalR3 antagonist	NR2F2 inh	Gli-Sufu block	GalR3 antag conf	CNG parental	Gal4-VP16 ctr	NR2F2 inh conf
O=C(NCc1ccncc1)c1ccc(-c2ccc(F)c(F)c2)c2ccoc12	nt	nt	29.2	70.1	nt	i	i	i	41.0
COc1ccc(-c2noc(CCC(=O)NCC3CCCO3)n2)cc1 (stereo not given)	i	i	i	i	i	nt	nt	nt	nt
c1ccc(CN2CCC(N3CCN(Cc4ccc5c(c4)OCO5)CC3)CC2)cc1	i	i	40	38	i	i	6.0	i	i
COc1ccc(-c2ccc(C(=O)NCc3ccncc3)c3occc23)c(C)c1	nt	nt	90.0	68.5	nt	102.6	i	i	55.9
Cc1ccc(-n2ncc3c2CCCC3NC(=O)c2ocnc2C)cc1C (stereo not given)	i	i	100.8	66.3	58.8	113.3	i	i	61.3
Cn1c(SCC(=O)Nc2ccc(S(=O)(=O)Nc3nccs3)cc2)nc2sc3c(c2c1=O)CCCC3	nt	nt	nt	i	nt	nt	nt	nt	nt
COc1ccc(C(=O)OCCCN(C)C2CN(Cc3cn(Cc4ccc([N+](=O)[O-])cc4)nn3)S(=O)(=O)C2)cc1OC (stereo not given)	nt	nt	nt	i	nt	nt	nt	nt	nt
COc1cc(C)c(Br)cc1S(=O)(=O)NCc1ccncc1	i	i	39	57	i	58	i	i	i
CC(=O)c1c(C)[nH]c(C(=O)COc2cc(C)ccc2C(C)C)c1C	i	i	73	69	i	113	i	i	66
Cc1ccc(CCNc2ncnc(Cl)c2N)cc1	nt	nt	104	64	i	104	i	i	49
c1ccc(-c2cc(-c3cc(-c4ccccc4)on3)no2)cc1	nt	nt	i	i	nt	nt	nt	nt	nt
Cc1cccc(C)c1NC(=O)CN(C)C(=O)c1cccc(S(=O)(=O)N2CCN(c3ccc(F)cc3)CC2)c1	i	i	i	i	i	nt	nt	nt	nt
C=CCn1c(NCCc2ccccc2)nc2c1c(=O)n(C)c(=O)n2C	i	i	i	i	i	nt	nt	nt	nt
COc1cccc(C(C)(O)c2nc(-c3ccc(N(C)C)cc3)cs2)c1 (stereo not given)	nt	nt	95.8	54.7	nt	101.4	i	i	i
COc1ccc(-c2coc3c(C(=O)NCc4ccc(OC)c(OC)c4)cccc23)c(C)c1	nt	nt	89	79	nt	104	i	i	69
C=CCN1C(=O)c2[nH]nc(-c3ccccc3)c2C1c1ccc(C)cc1 (stereo not given)	nt	nt	i	i	nt	nt	nt	nt	nt
CCOC(=O)c1ccc(NC(=O)c2ccc(CN3CCc4ccccc4C3)cc2)cc1	i	i	71	51	i	110	i	i	54
CCCCCC(=O)Nc1cccc(C2=NOC3(C2)C[C@@H](C(N)=O)N(C(=O)Cc2ccc([N+](=O)[O-])cc2)C3)c1 (stereo not given in full)	i	i	i	i	i	nt	nt	nt	nt
CCCCc1ccc(S(=O)(=O)NCCc2ccncc2)cc1	i	i	i	i	i	nt	nt	nt	nt
CS(=O)(=O)c1nc(-c2ccc(Br)cc2)cc(-c2ccccc2)c1C#N	i	i	i	i	i	nt	nt	nt	nt
